High-throughput results deposited in PubChem by National Center for Advancing Translational Sciences (NCATS).
Rows were chosen to be rich in hits. Some 19% of all compounds tested hit in one or more screens of this group.
HT1080NT lethal = kills 2HG-producing HT-1080-NT fibrosarcoma cells; HT-1080-NT fibrosarcoma viability, CellTiter-Glo ATP luminescence, 48 h; hit rate 1.6% among 360,000; Potency, µM (doses to about 46.1 µM), most hits filed as cytotoxic;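 also: NT is the 2HG producing partner of a matched IDH1 knockdown line; nearly all actives have a fitted effect of over 55% in size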
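HT-1080-NT; 750 cells/well; 5% FBS RPMI; 48 h compound, 37 degrees C; CellTiter-Glo luminescence; curve fitting and curve-class assignment.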
TDP1 cell CPT = growth inhibition of DT40 Tdp1-/-;hTDP1 cells with camptothecin (screen for TDP1 inhibitors); hit rate 12% among 420,000; Potency, µM (top dose mostly 46.2 µM), most hits filed as inhibitors; AID 686979; chicken DT40 Tdp1-/-;hTDP1 cells + 20 nM CPT, ATP luminescence, 48 h; also: nearly all actives have a fitted effect of over 55% in size
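Chicken DT40 Tdp1-/- cells stably complemented with human TDP1 were seeded at 400 cells/well in medium containing 20 nM camptothecin, exposed to pin-transferred compounds, and grown at 37 °C for at least 48 hr. Viability was read as ATP luminescence.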
IL-1B inflam inh = blocks inflammasome-driven IL-1 beta release | THP-1 LPS/ATP IL-1B secretion, AlphaLISA, 16 h; active compounds read low | activity change, % at 57.5 µM | hit rate 4.7% among 360,000 | AID 743279; in the data active = activity change below about -50%; inconclusive = mostly about -30% to -49%
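Secreted IL-1B measured by AlphaLISA bead assay after 16 h compound exposure of THP-1 cells; compounds (final up to 57.5 uM) added 1 h before LPS (250 ng/mL) and ATP (1.25 mM) stimulation; lower signal means less secretion.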
HT1080 IDH1KD tx = toxicity to HT-1080 IDH1 knockdown cells (counter line); Potency, µM (highest dose often 46.1 µM), most hits filed as cytotoxic; HT-1080 IDH1 knockdown viability, ATP luminescence, 48 h; hit rate 2% among 360,000
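HT-1080-IDH1KD cells (IDH1 knocked down), 750/well in RPMI with 5% FBS, treated with compound 48 h at 37 degrees C. Viability by CellTiter-Glo luminescence, normalised to DMSO and no-cell wells; concentration-response curves classed.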
TDP1 cell noCPT = qHTS for Inhibitors of human tyrosyl-DNA phosphodiesterase 1 (TDP1): qHTS in cells in absence of CPT. DT40 Tdp1-/- hTDP1 cells, no CPT, ATP luminescence, 48 h. Potency, µM (series often up to 46.2 µM), most hits filed as inhibitors. hit rate 15% among 420,000. AID 686978, 2013; also: nearly all actives have a fitted effect of over 55% in size
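Seeded 400 DT40-hTDP1 cells/well (vehicle DMSO, no 20 nM CPT); pinned compounds; ≥48 hr at 37 °C; CellTiter-Glo luminescence as viability measure.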
ELG1 repair inh = ELG1-dependent DNA repair inhibition; HEK293T ELG1-luciferase reporter, luminescence, 16 h; DNA damage induced by 5-fluorouridine; Potency, µM (series often up to 46.1 µM), most hits filed as inhibitors; AID 504467; hit rate 2.3% among 330,000; also: nearly all actives have a fitted effect of over 55% in size
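Cells (2,000 per well) received 5-fluorouridine plus test compound or DMSO and were incubated 16 hr at 37 °C, 5% CO2. Luciferase activity was read by luminescence 30 min after ONE-Glo addition; signal suppression marked inhibition of damage-induced ELG1 function.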
A number is an active result; – = inactive; ? = inconclusive; · = not tested or not shown; [ ] = dose if it differs, or a comment. Unless noted, calls follow the shape of the dose curve; as a rule, active = well fitted curve in the direction sought with a large enough effect; inconclusive = small, poorly fitted or top-dose-only effect, or another doubt; inactive = no such curve, though single readings can be large; an effect the other way counts as inactive or inconclusive.

SMILES	HT1080NT lethal	TDP1 cell CPT	IL-1B inflam inh	HT1080 IDH1KD tx	TDP1 cell noCPT	ELG1 repair inh
CN(C)c1ccc(N2C(=O)CC(Sc3ccccc3C(=O)O)C2=O)cc1 (stereo not given)	–	13µM	–	–	?	–
CNC(=S)NNC(=O)c1cccn(Cc2cccc(C(F)(F)F)c2)c1=O	–	–	–	–	–	–
NC(=O)CC[C@@H]1NC(=O)[C@@H]2CCCN2C(=O)c2cc([N+](=O)[O-])cc(I)c2NCCC[C@@H](C(N)=O)NC1=O	–	–	–	–	–	–
CCN1CCN(c2ncc(C(=O)Nc3ccccc3C(=O)OC)c3ccccc23)CC1	21µM	23µM	?	?	16µM	–
CCCCOC(=O)c1ccc(NC(=O)C(=O)NCc2ccncc2)cc1	–	23µM	–	–	23µM	?
COc1cc(/C=N/O)ccc1Oc1ccc([N+](=O)[O-])cc1[N+](=O)[O-]	–	?	–	–	18µM	–
CC(C)N=C(N)N=C(N)Nc1ccc(Cl)cc1	?	26µM	?	?	9.2µM	–
Cc1ccc(SCCC(=O)NC(C)C)cc1	–	–	–	–	–	?
Cc1ccc2c(CC(=O)Nc3ccc(F)c(S(=O)(=O)N4CCOCC4)c3)coc2c1	–	?	–	–	?	–
COc1cccc(C(=O)Nc2cccc(OCC(=O)c3ccccc3)c2)c1	–	23µM	–	–	?	?
C[C@H](CO)N1C[C@H](C)[C@@H](CN(C)Cc2ccc(Cl)c(Cl)c2)Oc2c(NS(=O)(=O)c3ccc(F)cc3)cccc2C1=O	?	?	-82	?	23µM	?
CCOC(=O)C1CCCN(c2ncnc3c2[nH]c2cccc(OC)c23)C1 (stereo not given)	·	·	·	·	·	–
COC(=O)N1CCC2(CCN(C(=O)Nc3cccc(F)c3)CC2)CC1	·	–	·	·	?	·
O=C(Nc1ccc2c(c1)CCCN2C(=O)c1ccco1)c1cc([N+](=O)[O-])ccc1Cl	–	?	-87	?	?	?
O=C(Nc1ccccc1)c1cccc2c(Br)cccc12	–	–	–	–	–	–
CS(C)(=O)=O	·	–	·	·	–	·
COc1ccc(NC(=O)c2ccc(NCCCN3CCOCC3)c([N+](=O)[O-])c2)cc1	–	20.6µM	?	–	18.4µM	–
Cc1ccc(CNS(=O)(=O)c2ccc(F)c(C(=O)Nc3ccc(C)c(F)c3)c2)cc1	·	–	·	·	–	·
Cc1cc(C)n(CCNC(=O)c2ccco2)n1	–	–	–	–	–	–
Cc1c(NC(=O)c2cc(-n3cnnc3)ccc2Cl)cccc1-c1nc2ccccc2o1	–	–	–	–	?	?
O=C(Nc1ccccc1)Nc1ccccc1Br	–	14.6µM	–	–	?	?
Cc1ccc(NS(=O)(=O)c2cc(OCC(N)=O)c(C)cc2Cl)cc1C	–	20µM	–	–	?	?
O=C(NCCc1nnc2n1CCN(CC1CC=CCC1)CC2)c1ccc(F)cc1 (stereo not given)	·	–	·	·	–	·
Cc1ccc(N2CCN(C(=O)Nc3cccc([N+](=O)[O-])c3)CC2C)cc1 (stereo not given)	–	–	-71	–	?	?
COc1ccc(C)cc1NC(=O)COc1cc(=O)n(C)c2ccccc12	·	–	·	·	–	·
SMILES	HT1080NT lethal	TDP1 cell CPT	IL-1B inflam inh	HT1080 IDH1KD tx	TDP1 cell noCPT	ELG1 repair inh
CN(CC#CC(O)(c1ccccc1)c1ccccc1)C(C)(C)C	–	–	–	–	–	–
COc1cccc2[nH]c3c(N4CCCC(C)C4)ncnc3c12 (stereo not given)	–	?	–	–	23.1µM	–
CCNC(=O)N1C(=O)C2(OCCO2)c2ccccc21	–	–	–	–	–	–
O=C(Nc1ccc2c(c1)nc1n2CCN(Cc2ccccc2)C1)c1cccs1	–	?	-94	–	18µM	?
COc1cc(C(=O)NC(=S)N(CCc2ccccc2)CCc2ccccc2)cc(OC)c1OC	–	23µM	–	?	21µM	18µM
COc1ccccc1CNc1nc(NCCN2CCNC2=O)c2sccc2n1	–	18.4µM	–	–	?	·
COc1ccccc1C1CN(CCNC(=O)c2cscn2)Cc2ccccc2O1 (stereo not given)	·	–[9.04 µM]	·	·	?	·
Oc1c(Br)cc(Br)cc1CNc1cccc2cccnc12	–	16µM	–	?	?	?
Cc1ccc2cc(CCNC(=O)c3ccc(C)c([N+](=O)[O-])c3)c(=O)[nH]c2c1	–	20.6µM	–	–	?	?
COc1ccc(N2CCN(C(=O)c3cccc(F)c3)CC2)c([N+](=O)[O-])c1	–	?	-52	–	?	–
CCCOc1ccc(C(=O)Nc2ccc(S(=O)(=O)N3C[C@@H]4C[C@@H](C3)c3cccc(=O)n3C4)cc2)cc1	8.2µM	?	–	?	13µM	–
COc1ccccc1C(=O)NCC1(N2CCN(C)CC2)CCCCC1	·	–	·	·	–	·
CC(=O)Nc1ccc(NC2=C(Cl)C(=O)c3ccccc3C2=O)cc1	4.6µM	?	-98	2.9µM	?	?
CNc1ccc(Br)cc(C(=O)/C=C/c2ccc3c(c2)OCO3)c1=O	?	18.4µM	-100.3	?	18.4µM	?
C[C@@H]1CC=C[C@H]2[C@H]1C(=O)N(Cc1ccccc1)[C@H]2c1ccc(F)c(-c2ccc(N(C)C)cc2)c1	?	8.2µM	–	–	14.6µM	?
CCN(CC)CCCCN1c2ccccc2Sc2ccccc21	18µM	21µM	-70	23µM	21µM	–
O=C(c1ccccc1F)N1CCN(C(=O)C(c2ccccc2)c2ccccc2)CC1	–	–	–	–	?	–
O=C(COc1coc(CN2CCc3ccccc3C2)cc1=O)N1CCOCC1	–	–	–	–	–	–
Cc1ccc(Cl)cc1NC(=O)Cn1cc2c(n1)CCCCC2	·	–	·	·	–	·
COc1ccc(NC(=O)CSc2ccc3ccccc3c2)cc1S(=O)(=O)N1CCCCC1	–	23µM	–	–	16µM	?
COc1ccc(-c2cc(-c3nnc(COC(=O)C4CC4C)o3)c3ccccc3n2)cc1OC (stereo not given)	–	21µM	-53	–	16µM	9.2µM
